Source: PubChem BioAssay (NCATS)
Results filed as inconclusive are left out. Active and inactive are the calls of the source. Calls follow the shape of the dose curve; as a rule, active = well fitted inhibition curve with a large enough effect; inconclusive = small, poorly fitted or top-dose-only effect; inactive = flat fitted curve, though single readings scatter.

Tests used:
Assay in all cases: qHTS profiling for inhibitors of Plasmodium falciparum proliferation (AID 504749);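 also: 0% = DMSO vehicle and full inhibition = artemisinin control; nearly all actives have a fitted effect of over 60% in size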
Settings in all cases: P. falciparum in erythrocytes, SYBR Green DNA, 72 h; series mostly up to 28.7 µM
[1] = tested on: 7G8
Method in brief: (§1)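 P. falciparum-infected erythrocytes (0.3% parasitemia, 2.5% hematocrit final) were exposed to compounds for 72 h at 37 C in 5% CO2, then lysed with SYBR Green buffer overnight at room temperature; parasite DNA fluorescence was normalized to artemisinin and DMSO controls.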

[2] = tested on: AA1029
Method in brief: as §1

[3] = tested on: AS120
Method in brief: as §1

[4] = tested on: ATS189
Method in brief: as §1

[5] = tested on: ATS95
Method in brief: as §1

[6] = tested on: C2A
Method in brief: as §1

[7] = tested on: CP185
Method in brief: as §1

[8] = tested on: CP191
Method in brief: as §1

[9] = tested on: CP192
Method in brief: as §1

[10] = tested on: CP194
Method in brief: as §1

[11] = tested on: CP201
Method in brief: as §1

[12] = tested on: CP203
Method in brief: as §1

[13] = tested on: CP211
Method in brief: as §1

[14] = tested on: CP215
Method in brief: as §1

[15] = tested on: CP217
Method in brief: as §1

[16] = tested on: CP237
Method in brief: as §1

[17] = tested on: CP238
Method in brief: as §1

[18] = tested on: CP247
Method in brief: as §1

[19] = tested on: CP250
Method in brief: as §1

[20] = tested on: CP252
Method in brief: as §1

C[C@]12CCC(=O)C=C1CC[C@@H]1[C@@H]2CC[C@]2(C)C(=O)CC[C@@H]12
inactive: Potency [1] | Potency [2] | Potency [3] | Potency [4] | Potency [5] | Potency [6] | Potency [7] | Potency [8] | Potency [9] | Potency [10] | Potency [11] | Potency [12] | Potency [13] | Potency [14] | Potency [15] | Potency [16] | Potency [17] | Potency [18] | Potency [19] | Potency [20]

COP(=S)(OC)Oc1ccc(S(=O)(=O)N(C)C)cc1
inactive: Potency [1] | Potency [2] | Potency [3] | Potency [4] | Potency [5] | Potency [6] | Potency [7] | Potency [8] | Potency [9] | Potency [10] | Potency [11] | Potency [12] | Potency [13] | Potency [14] | Potency [15] | Potency [16] | Potency [17] | Potency [18] | Potency [19] | Potency [20]

Nc1nc(N)nc(NC2CC2)n1
inactive: Potency [1] | Potency [2] | Potency [3] | Potency [4] | Potency [5] | Potency [6] | Potency [7] | Potency [8] | Potency [9] | Potency [10] | Potency [11] | Potency [12] | Potency [13] | Potency [14] | Potency [15] | Potency [16] | Potency [17] | Potency [18] | Potency [19] | Potency [20]

CCCCCCC(=O)CCCCCC/C=C/C[C@@H](O)[C@H](O)[C@@](N)(CO)C(=O)O
inactive: Potency [1] | Potency [2] | Potency [3] | Potency [4] | Potency [5] | Potency [6] | Potency [7] | Potency [8] | Potency [9] | Potency [10] | Potency [11] | Potency [12] | Potency [13] | Potency [14] | Potency [15] | Potency [16] | Potency [17] | Potency [18] | Potency [20]

CCOC(=O)CC(SP(=S)(OC)OC)C(=O)OCC (centres undefined)
inactive: Potency [1] | Potency [2] | Potency [3] | Potency [4] | Potency [5] | Potency [6] | Potency [7] | Potency [8] | Potency [9] | Potency [10] | Potency [11] | Potency [12] | Potency [13] | Potency [14] | Potency [15] | Potency [16] | Potency [17] | Potency [18] | Potency [19] | Potency [20]

Clc1ccc2c(c1)C(c1ccccc1)=NCc1nncn1-2
inactive: Potency [1] | Potency [2] | Potency [3] | Potency [4] | Potency [5] | Potency [6] | Potency [7] | Potency [8] | Potency [9] | Potency [10] | Potency [11] | Potency [12] | Potency [13] | Potency [14] | Potency [15] | Potency [16] | Potency [17] | Potency [18] | Potency [19] | Potency [20]

CC(C)NC(C)C
inactive: Potency [1] | Potency [2] | Potency [3] | Potency [4] | Potency [5] | Potency [6] | Potency [7] | Potency [8] | Potency [9] | Potency [10] | Potency [11] | Potency [12] | Potency [13] | Potency [14] | Potency [15] | Potency [16] | Potency [17] | Potency [18] | Potency [19] | Potency [20]

Cc1ncsc1CCCl
inactive: Potency [1] | Potency [2] | Potency [3] | Potency [4] | Potency [5] | Potency [6] | Potency [7] | Potency [8] | Potency [9] | Potency [10] | Potency [11] | Potency [12] | Potency [13] | Potency [14] | Potency [15] | Potency [16] | Potency [17] | Potency [18] | Potency [19] | Potency [20]

CN1C(=O)NC(=O)C(C)(C2=CCCCC2)C1=O (centres undefined)
inactive: Potency [1] | Potency [2] | Potency [3] | Potency [4] | Potency [5] | Potency [6] | Potency [7] | Potency [8] | Potency [9] | Potency [10] | Potency [11] | Potency [12] | Potency [13] | Potency [14] | Potency [15] | Potency [16] | Potency [17] | Potency [18] | Potency [19] | Potency [20]

CCCCC/C=C\C/C=C\C/C=C\C/C=C\CCCC(=O)NCC(=O)O
inactive: activity, negative = inhibition [1] -4.42% [at 2.67 µM] | activity, negative = inhibition [2] -5.7% [at 2.67 µM] | activity, negative = inhibition [3] -10.8% [at 2.67 µM] | activity, negative = inhibition [4] -4.38% [at 2.67 µM] | activity, negative = inhibition [5] -8.06% [at 2.67 µM] | activity, negative = inhibition [6] -0.778% [at 2.67 µM] | activity, negative = inhibition [7] 13.1% [at 2.67 µM] | activity, negative = inhibition [8] 8.29% [at 2.67 µM] | activity, negative = inhibition [9] -0.958% [at 2.67 µM] | activity, negative = inhibition [10] 0.793% [at 2.67 µM] | activity, negative = inhibition [11] 1.43% [at 2.67 µM] | activity, negative = inhibition [12] 6.81% [at 2.67 µM] | activity, negative = inhibition [13] 8.66% [at 2.67 µM] | activity, negative = inhibition [14] 4.08% [at 2.67 µM] | activity, negative = inhibition [15] -11% [at 2.67 µM] | activity, negative = inhibition [16] 0.3% [at 2.67 µM] | activity, negative = inhibition [17] -1.95% [at 2.67 µM] | activity, negative = inhibition [18] 9.07% [at 2.67 µM] | activity, negative = inhibition [19] 11.6% [at 2.67 µM] | activity, negative = inhibition [20] -0.781% [at 2.67 µM]

Oc1ccc(Cl)cc1
inactive: Potency [1] | Potency [2] | Potency [3] | Potency [4] | Potency [5] | Potency [6] | Potency [7] | Potency [8] | Potency [9] | Potency [10] | Potency [11] | Potency [12] | Potency [13] | Potency [14] | Potency [15] | Potency [16] | Potency [17] | Potency [18] | Potency [19] | Potency [20]

NNc1ccccc1
inactive: Potency [1] | Potency [2] | Potency [3] | Potency [4] | Potency [5] | Potency [6] | Potency [7] | Potency [8] | Potency [9] | Potency [10] | Potency [11] | Potency [12] | Potency [13] | Potency [14] | Potency [15] | Potency [16] | Potency [17] | Potency [18] | Potency [19] | Potency [20]
